# PfM18AAP inh-1: blocks P. falciparum M18 aspartyl aminopeptidase; AID 1822; 1.2% of 290,000 active; inhibition, % at 7.35 µM; recombinant PfM18AAP, H-Glu-NHMec fluorogenic cleavage;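 active = inhibition above the campaign mean inhibition over all tested compounds plus 3 SD, cut at about 28% in these data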;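 also: 0% = plate median of test compound wells and 100% = 2 mM ZnCl2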
# SUMO Mot1 rescue: inhibitors of SUMOylation pathway: yeast Mot1-301 growth rescue; S. cerevisiae Mot1-301 growth rescue, ATP luminescence, 38.5C; percent above DMSO median, 100 means doubled; growth rescue, % at 18.8 µM; 1% of 320,000 active; AID 2716;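 active = every valid replicate shows activation above 250% relative to neutral control wells; inactive = the rest, any valid replicate at or below 250%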;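 also: OY570 slx delta 5 strain wells were the positive control but not used for scaling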
# HIF activator: HIF pathway transcriptional activation; U2OS HRE-luciferase reporter, luminescence; normalized: DMSO 0%, desferrioxamine 100%; activation, % at 7.5 µM (by protocol); 0.32% of 300,000 active; AID 1910;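 active = mean activation of at least 10% of the iron chelator positive control signal, with at least half of replicates also reaching 10%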
# ALR H2O2 inh: inhibitors of human sulfhydryl oxidase ALR | P55789 | purified ALR, DTT oxidation, H2O2 HRP-luminol luminescence | inhibition, % (test concentration not listed) | 3.8% of 290,000 active;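 active = mean replicate inhibition above about 79%, with every replicate also reaching it, limit read from the data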
# Target sequence (P55789 whole entry, looked up): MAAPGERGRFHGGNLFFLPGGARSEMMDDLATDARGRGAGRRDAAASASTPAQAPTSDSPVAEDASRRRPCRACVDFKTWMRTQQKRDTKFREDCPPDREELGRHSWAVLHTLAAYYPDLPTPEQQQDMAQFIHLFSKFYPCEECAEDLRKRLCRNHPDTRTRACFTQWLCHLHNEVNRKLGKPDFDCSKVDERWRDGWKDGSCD
# PfM18AAP inh-2: PfM18AAP inhibition, confirmation; shares compounds with PfM18AAP inh-1; recombinant PfM18AAP, H-Glu-NHMec fluorogenic cleavage; inhibition, % at 7.35 µM; 28% of 2,400 active; AID 2170;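 active = mean inhibition over replicate wells above the hit cutoff set for the earlier primary screen, cut at about 29% in these data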;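 also: 0% = median of test compound wells and 100% = 2 mM ZnCl2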
# CTSL1 confirm: Cathepsin L (human) inhibition, confirmation; shares compounds with PfM18AAP inh-1; purified cathepsin L1, Z-Leu-Arg-MCA fluorescence; inhibition, % at 5.96 µM; 2,400 tested, under 10 active;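 active = average inhibition across replicates above the hit cutoff set in the earlier primary screen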;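 also: 0% = median of test compound wells and 100% = Z-Phe-Ala-diazomethylketone 1 µM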
# Active calls of the source: *; ? = inconclusive; . = no result given. This is a sample that favours compounds with a hit; in the whole collection about 5.3% have one here.
SMILES,PfM18AAP inh-1,SUMO Mot1 rescue,HIF activator,ALR H2O2 inh,PfM18AAP inh-2,CTSL1 confirm
CC(C)Cn1c(N)c(C(=O)CSc2ccc3c(c2)OCCO3)c(=O)n(C)c1=O,10,8,2,.,.,.
COc1ccc(OC)c(S(=O)(=O)Nc2ccc(O)c(Sc3ncn[nH]3)c2)c1,64*,-13,0,99*,36*,0
Cc1ccc(-n2nc(C)c3onc(C)c3c2=O)cc1,-3,7,0,.,.,.
Oc1ccc(/C=N/Nc2cc(N3CCCC3)nc(N3CCCC3)n2)cc1O,40*,206,0,90*,27,4
CC(=O)c1c(C(C)=O)c(C)n(-c2ccc(N)c(C)c2)c1C,32*,-14,-3,.,-40,0
O=C(c1ccc(Cl)cc1)c1c[nH]cc1-c1ccccc1,37*,-3,-1,.,-43,1
CCN(C(=O)c1ccc(S(=O)(=O)N2CCC(C)CC2)cc1)C1CCS(=O)(=O)C1 (stereo not given),.,-2,1,-4,.,.
Cc1ccc(S(=O)(=O)Nc2ccc(O)c(Sc3ncn[nH]3)c2)cc1,56*,-25,0,99*,22,-9
Cc1nonc1C1CCCN1Cc1nc(-c2ccccc2Cl)oc1C (stereo not given),1,19,0,2,.,.
COc1ccc(CC(=O)NCc2n[nH]c(=S)n2-c2cccc(C)c2)cc1,40*,-10,0,34,-17,3
COC(=O)C(Cc1ccccc1)NC(=O)CCC(=O)NC(C)CCc1ccccc1 (stereo not given),1,-14,-4,-6,.,.
O=C(Nc1cc(Cl)ccc1N1CCCC1)C1=NN(c2ccccc2)C(=O)CC1,7,189,-2,-9,.,.
O=C(Cc1ccc([N+](=O)[O-])cc1)c1c(O)cc(O)cc1O,44*,15,0,53,21,-9
CCOc1ccccc1NC(=O)CSc1nc(=O)n(Cc2ccccn2)c2c1CCC2,.,-6,0,.,.,.
COc1cc(/C=N/N2C(=O)CSC2=S)cc(Br)c1O,27,.,.,.,.,.
COc1cccc(C(=O)NC(=S)Nn2cnnc2)c1OC,73*,-8,0,-4,60*,-9
CC[n+]1c(C)sc2c3ccsc3ccc21,55*,-8,0,46,9,6
CCNC(=O)CSc1nc2ccccc2c(=O)n1-c1cc(OC)ccc1OC,2,25,-1,-29,.,.
COCc1cc(C)nc(SCc2ccc([N+](=O)[O-])cc2)c1C#N,3,-5,-32,-2,.,.
O=c1c2cn[nH]c2[nH]c(=S)n1-c1ccccc1F,57*,15,0,10,-1,-5
S=c1nc(C23CC4CC(CC(C4)C2)C3)[nH][nH]1,36*,3,0,7,17,3
Cc1cc(C)c2nc(NNC(=O)c3ccc(S(=O)(=O)N4CCCCC4)cc3)sc2c1,36*,-20,1,6,-22,3
CN(C)c1ccc(C(=S)N2CCN(S(=O)(=O)c3ccccc3)CC2)cc1,7,44,1,27,.,.
COc1cccc(NC(=O)c2cc3cccc(OC)c3o/c2=N\O)c1,51*,-9,2,52,17,-1
Cc1sc2nc(CSC(C)C(=O)N3CCOCC3)[nH]c(=O)c2c1C (stereo not given),8,3,0,-23,.,.
SMILES,PfM18AAP inh-1,SUMO Mot1 rescue,HIF activator,ALR H2O2 inh,PfM18AAP inh-2,CTSL1 confirm
CCN(CC)Cc1c(C(=O)N/N=C/c2c(Cl)cccc2Cl)nnn1-c1nonc1N,-12,257,-1,6,.,.
CCN1CCN(c2cc(N3CCN(C(=O)c4ccco4)CC3)c3c4c(onc24)-c2ccccc2C3=O)CC1,22,-30,-2,-11,.,.
CCN1/C(=C2\C(=O)N(C)C(=S)N2C)C=Cc2cc(OC)ccc21,34*,-4,0,9,-24,-3
CN(C(=O)c1ccco1)c1nc2c(s1)CCCC2,10,-15,1,40,.,.
CC(=O)Nc1ccc(NCC(=O)c2ccccc2)cc1,34*,0,0,65,-35,0
O=C(NCc1ccc(OC(F)(F)F)cc1)C1CC(c2c(Cl)cccc2Cl)=NO1 (stereo not given),-3,12,-1,-3,.,.
COc1ccc(CNC(=O)CN(C(=O)c2snc(C(N)=O)c2N)c2ccccc2F)cc1,-4,6,2,17,.,.
C=CCn1c(SCc2ccccc2Cl)nnc1-c1sc2nc(C)cc(C)c2c1N,4,106,0,1,.,.
Cc1cc(C)c2c(=O)n(CC(=O)NCCCN3CCN(c4ccccc4F)CC3)sc2n1,47*,42,0,.,-9,0
Nc1nncn1C(=O)c1ccccc1Cl,60*,12,0,1,55*,-1
NS(=O)(=O)c1ccc(Nc2nc(-c3ccc(O)cc3)cs2)cc1,45*,1,0,?,44*,-2
